This is a sample that favours compounds with a hit; in the whole collection about 11% have one here.
USP30 block – inhibitors of human USP30 deubiquitinase; Ubiquitin carboxyl-terminal hydrolase 30 (Homo sapiens), Q70CQ3; purified USP30, Ub-rhodamine cleavage fluorescence; inhibition, % at 25 µM; 47,000 tested, 5.3% active; AID 1645860, 2021
Target sequence (Q70CQ3 whole entry, looked up): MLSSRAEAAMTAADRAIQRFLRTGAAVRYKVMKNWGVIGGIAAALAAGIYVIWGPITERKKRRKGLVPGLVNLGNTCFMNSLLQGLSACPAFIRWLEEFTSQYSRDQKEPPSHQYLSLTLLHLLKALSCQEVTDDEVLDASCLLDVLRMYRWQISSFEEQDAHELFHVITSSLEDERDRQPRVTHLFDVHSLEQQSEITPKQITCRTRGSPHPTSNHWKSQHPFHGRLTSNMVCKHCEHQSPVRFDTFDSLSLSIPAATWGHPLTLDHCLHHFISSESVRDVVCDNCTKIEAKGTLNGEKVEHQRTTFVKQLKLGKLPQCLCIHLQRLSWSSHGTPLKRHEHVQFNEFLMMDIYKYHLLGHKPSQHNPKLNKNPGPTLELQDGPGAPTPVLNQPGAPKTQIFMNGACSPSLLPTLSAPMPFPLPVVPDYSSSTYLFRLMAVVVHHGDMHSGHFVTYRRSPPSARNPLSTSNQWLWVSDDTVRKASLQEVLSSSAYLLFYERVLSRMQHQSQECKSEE
OTUD3 block – inhibitors of human OTUD3 deubiquitinase; OTU domain-containing protein 3 (Homo sapiens), Q5T2D3; purified OTUD3, Ub-rhodamine fluorescence, 2 h; inhibition, % at 25 µM; 47,000 tested, 0.7% active; AID 1645858, 2021
USP17 block – inhibitors of human USP17 deubiquitinase; Ubiquitin carboxyl-terminal hydrolase 17-like protein 5 (Homo sapiens), A8MUK1; purified USP17, Ub-rhodamine cleavage fluorescence, 3 h; inhibition, % at 50 µM; 47,000 tested, 6.5% active; AID 1645855, 2021
USP28 inh – inhibitors of human USP28 deubiquitinase; Ubiquitin carboxyl-terminal hydrolase 28 (Homo sapiens), Q96RU2; purified USP28, Ub-rhodamine cleavage fluorescence, 30 min; inhibition, % at 25 µM; 47,000 tested, 3% active
Starred values were filed as active, the others as inactive; . = not tested or not shown. Rule as the data show it: active = inhibition above about 30%; inactive = the rest.

SMILES | USP30 block | OTUD3 block | USP17 block | USP28 inh
COc1ccc(CC(=O)N2CC(=O)Nc3ccc(Br)cc3C2c2ccccc2)cc1 (configuration not stated) | 38* | 11 | 20 | 23
Cc1nnc(Sc2cc(C(=O)NCCN3CCCC3)c3ccccc3n2)s1 | -12 | -7 | 52* | -9
CC(C)N1CC[C@@H]2[C@H]1C(=O)NC[C@H](CCC(=O)N1CCN(c3ccccc3)CC1)N2C | -3 | 4 | -61 | 4
CCN(c1ccc(OC)cc1)S(=O)(=O)N1CCCC(C(=O)NCc2ccccc2OC)C1 (configuration not stated) | 1 | 6 | 4 | 4
Cc1cccc(OCC(=O)Nc2ccc3c(c2)NC(=O)CO3)c1 | 12 | 6 | 41* | 4
Cc1cccc(NC(=O)c2c(-c3c(F)cccc3Cl)noc2C)n1 | . | 1 | -1 | .
COc1ccccc1CNC(=O)Cn1cnc(S(=O)(=O)N2CCCCC2)c1 | 23 | 11 | 14 | 11
O=C(CSc1cn(Cc2ccccc2Cl)c2ccccc12)N1CCOCC1 | 37* | 1 | 14 | 18
CCc1nc(-c2ccc3c(c2)nnn3CCN2CCCCC2)no1 | -14 | -2 | -1 | 0
Cc1nc(C)c(-c2nc(-c3cccc(C(=O)NC(C)C)c3)no2)s1 | -29 | -1 | 3 | -8
Cc1ccc(NC(=O)C2CCN(c3cncnc3N3CCCC3)CC2)cc1 | 0 | -9 | -18 | 90*
O=C(O[C@@H]1C[C@H]2C(=O)N[C@H](Cc3ccccc3)C(=O)N2C1)c1ccccc1 | 11 | 4 | 8 | 3
CCC(=O)N1c2ccccc2NC2=C(C(=O)CC(c3ccccc3OCc3ccccc3)C2)C1c1ccccc1 (configuration not stated) | 61* | 15 | 36* | 9
Cc1cccc(C(=O)Nc2c(C)nn(Cc3cccc4ccccc34)c2C)c1 | 19 | 14 | 24 | 31*
O=C(NC(Cc1ccccc1)c1nc2ccccc2[nH]1)c1cc(=O)[nH]c2ccccc12 (configuration not stated) | 56* | -2 | 61* | 17
O=C(NCc1ccc(F)cc1)c1ccc(N2CCCC2)nn1 | 1 | 7 | 33* | 14
O=C(NCc1ccc2c(c1)OCO2)c1cc2occc2c(Nc2ccc(F)cc2)n1 | 1 | -15 | 25 | -5
Cc1ccc(S(=O)(=O)N2C(=O)CCC2C(=O)NCCc2ccccc2)cc1 (configuration not stated) | 16 | 3 | 15 | 7
O=S(=O)(c1ccc(F)cc1)N1CCCC1c1ccnc(Nc2cnccn2)n1 (configuration not stated) | 73* | 12 | 47* | 45*
Cc1cc(C)cc(-c2nc(SCC(=O)N3CCCC3)c3c(=O)n(C)c(=O)n(C)c3n2)c1 | 36* | 15 | . | 14
CCC(C)[C@H](NS(=O)(=O)c1ccc(C)cc1)C(=O)N1CCC(C(=O)N[C@@H](Cc2c[nH]c3ccccc23)C(=O)O)CC1 (some centres not stated) | -12 | -5 | 10 | -1
CCN(CC)C(=O)C1Cn2ccnc2C2(CCN(C(=O)Cc3ccc(OC)cc3)CC2)O1 (configuration not stated) | -9 | -6 | -5 | -8
Cc1nnc(Nc2cccc(C3CCCN(CC(N)=O)C3)n2)s1 (configuration not stated) | 30* | 11 | 8 | 11
COc1ccc(-c2nnc3n2CCN(Cc2ccc(C#N)cc2)C3)cc1 | 14 | 18 | 3 | 13
Cc1cccc(Cn2cnc3c(nnn3Cc3ccccc3F)c2=O)c1 | -44 | 25 | 23 | 30*
SMILES | USP30 block | OTUD3 block | USP17 block | USP28 inh
Cc1c(C(=O)N(C)Cc2ccco2)nnn1-c1cccc2c1CCN(S(C)(=O)=O)C2 | -12 | -1 | 3 | 0
O=C(Oc1ccc2c(c1)OCO2)C(c1ccccc1)c1ccccc1 | 13 | 20 | 15 | 19
O=C(Nc1ccccc1)NC1CCc2ncc(C(F)(F)F)n2C1 (configuration not stated) | 12 | 2 | 4 | 0
O=C(c1ccc(F)cc1)N1CCN(Cc2nnnn2-c2cccc(F)c2)CC1 | 23 | 6 | 0 | 7
CC1CCC(NC(=O)c2cnn3c4c(cnc23)CC(C)CC4)CC1 (configuration not stated) | -110 | -20 | -15 | -33
COc1cccc(-c2cc(N3CCCN(Cc4ncc[nH]4)CC3)ncn2)c1 | -2 | -4 | -6 | 17
COc1cc(OC)c2c(c1)C(=O)C1=C(COC(C)(O)C1)C2=O (configuration not stated) | -16 | 13 | 82* | 37*
CC1=C(C)C(N(c2ccccc2)c2ccccc2)N(CCC(C)C)C1=O (configuration not stated) | 16 | 10 | 76* | 16
COc1ccccc1-c1nc2c3c(C)c(C)n(-c4ccc(Br)cn4)c3ncn2n1 | -149 | -23 | 51* | -12
Cc1ccnc(Nc2nc(C)c(C(=O)NC3CCCC3)s2)c1 | -10 | 3 | 31* | 3
COC(=O)c1sc(NC(=O)CCS(=O)(=O)c2ccccc2)c(C(=O)OC)c1C | . | 1 | -36 | .
CCCCCNc1ncnc2c1CN(C1CCNC1)C(=O)CN2C (configuration not stated) | -13 | -5 | -50 | -6
COc1c(O)cc(CC(=O)O)c(C(C)=O)c1O | 34* | 78* | 81* | 79*
O=C(Nc1nc2c(ccc3ccccc32)s1)C1CCCC1 | 34* | 10 | 14 | 29
SC(COCc1ccccc1)CN1CCN(c2ccccc2)CC1 (configuration not stated) | 44* | 33* | 23 | 24
Cc1cccc(N(Cc2nc3nc(C)cc(=O)n3[nH]2)S(=O)(=O)c2ccccc2)c1 | 8 | -4 | 1 | -11
Cc1oc(C2CC2)cc1C(=O)N1CCC2(CC1)CC1(CO2)Nc2ccccc2-n2cccc21 (configuration not stated) | -5 | 2 | 71* | 17
Cn1cc(S(=O)(=O)Nc2ccn(Cc3cccc(F)c3)n2)cn1 | -11 | -6 | -12 | -5
Cc1cc(=O)[nH]c(SCC(=O)c2cc(C)n(CCC3=CCCCC3)c2C)c1C#N | -271 | -36 | 47* | -58
COc1ccc(OC)c2c(C)cc(N3CCN(S(=O)(=O)c4ccc5c(c4)CCCN5S(C)(=O)=O)CC3)nc12 | 38* | 0 | 98* | 44*
O=C(Nc1cc(F)c2nc(N3CCOCC3)ccc2c1)c1ccc(Br)o1 | -47 | -5 | 85* | 2
CC1CC(=O)c2c(O)cccc2O1 (configuration not stated) | 12 | 7 | 0 | 4
O=C(Nc1cccc(S(=O)(=O)N2CCCC2)c1)c1ccc(OCc2ccccc2)cc1 | 3 | -8 | -7 | 26
O=C(Nc1cc(F)ccc1F)c1ccn(COc2ccc(F)c(Cl)c2)n1 | 70* | 15 | 46* | 19
O=C(Cn1c(Cc2ccccc2)nc2ccccc21)N1CCc2ccccc21 | 32* | 0 | 26 | 5
O=c1[nH]c(C2CCCCC2)nc2ccc(N3CCCC3)cc12 | 0 | 7 | 11 | 9
CC(=O)N1CCc2cc(S(=O)(=O)NCCC(=O)NCCc3ccc(C)cc3)ccc21 | 21 | 6 | 1 | 4
O=c1c2ccc(Cl)cc2ncn1Cc1csc(-c2ccccc2)n1 | 0 | 11 | 27 | 20

High-throughput results: PubChem BioAssay, Buhrlage Lab, Dana-Farber Cancer Institute and Novartis Institutes for BioMedical Research (Cambridge, Mass)
